PubChem BioAssay (NCI)
Values joined by “and” are separate entries in the source; they are usually repeats but may differ in a detail not shown here. Identical values can stand only once. About 83,000 compounds went through this panel and 20% of them were active in at least one assay; those are over-represented in the sample as a whole.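 Values shown are percent growth following 48 h exposure of cells in 96-well plates to a single concentration of compound; below 10 was considered active.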 Unmarked numbers belong to inactive results. Active and inactive are the calls of the source.

What was measured:
Experiment in all cases: NCI-60 one-dose screen, 48 h (100 = growth as untreated, 0 = no growth, -100 = all killed)
Details in all cases: 10 µM unless noted
SK-MEL-2 melanoma = test system: SK-MEL-2 melanoma
EKVX NSCLC = test system: EKVX NSCLC
SN12C renal = test system: SN12C renal
UO-31 renal = test system: UO-31 renal
TK-10 renal = test system: TK-10 renal
ACHN renal = test system: ACHN renal
CAKI-1 renal = test system: CAKI-1 renal
A498 renal = test system: A498 renal
CCRF-CEM leukemia = test system: CCRF-CEM leukemia
MOLT-4 leukemia = test system: MOLT-4 leukemia
SR leukemia = test system: SR leukemia
RPMI-8226 leukemia = test system: RPMI-8226 leukemia
OVCAR-8 ovarian = test system: OVCAR-8 ovarian
OVCAR-5 ovarian = test system: OVCAR-5 ovarian
OVCAR-4 ovarian = test system: OVCAR-4 ovarian
SK-OV-3 ovarian = test system: SK-OV-3 ovarian
IGROV1 ovarian = test system: IGROV1 ovarian
OVCAR-3 ovarian = test system: OVCAR-3 ovarian
HS 578T breast = test system: HS 578T breast
NCI/ADR-RES ovarian = test system: NCI/ADR-RES ovarian

Row | SMILES | growth (SK-MEL-2 melanoma) | growth (EKVX NSCLC) | growth (SN12C renal) | growth (UO-31 renal) | growth (TK-10 renal) | growth (ACHN renal) | growth (CAKI-1 renal) | growth (A498 renal) | growth (CCRF-CEM leukemia) | growth (MOLT-4 leukemia) | growth (SR leukemia) | growth (RPMI-8226 leukemia) | growth (OVCAR-8 ovarian) | growth (OVCAR-5 ovarian) | growth (OVCAR-4 ovarian) | growth (SK-OV-3 ovarian) | growth (IGROV1 ovarian) | growth (OVCAR-3 ovarian) | growth (HS 578T breast) | growth (NCI/ADR-RES ovarian)
1 | CCN(CC)CC(=O)Nc1ccc2ncnc(Nc3ccc(Oc4cccc(F)c4)c(Cl)c3)c2c1 | 90.9% | 42.8% | 67.8% | 22% | 51.9% | 41.6% | 46.6% | 44.2% | 46.8% | 41.8% | 2.54% (active) | 27.6% | 76.1% | 80.8% | 52.6% | 22.4% | 18% | 52.7% | 79.5% | 69.6%
2 | NC1=CC(=O)c2cccnc2C1=O | -46.6% (active) | -20.8% (active) | -85.2% (active) | -98.2% (active) | 94.3% | 5.89% (active) | -69.4% (active) | 81.9% | -24.3% (active) | -46.4% (active) | -27% (active) | -25.7% (active) | -5.58% (active) | -70.8% (active) | -84.5% (active) | 58% | -53.7% (active) | -1.02% (active) | -10.3% (active) | 1.37% (active)
3 | Oc1ccccc1C=Nc1ccc(N2CCN(c3ccccc3)CC2)cc1 | 102% | 113% | 102% | 86.3% | 93.8% | 72.9% | 91.9% | 98.6% | 62.2% | 93.5% | 98% | 91% | 96.9% | 109% | 91% | 64.6% | 103% | 100% | 105% | 92.6%
4 | CCOc1ccc(C(=O)Cc2ccccc2)cc1 | 103% and 118% | 98.5% and 101% | 103% and 105% | 91.3% and 107% | 85.1% and 92.3% | 107% and 115% | 103% and 99.6% | 79.6% and 87.5% | 97.6% | 94.4% and 99.2% | 93.4% and 92.3% | 106% and 95% | 109% and 106% | 103% and 109% | 105% and 106% | 121% and 117% | 116% and 110% | 120% and 125% | 107% | 107% and 104%
5 | CC1(Cc2ccccc2)CC2=C(C(=O)O1)C(c1ccccc1)NC(=O)N2 (stereo not given) | 107% | 98.7% | 104% | 79.9% | 108% | 101% | 95% | 117% | 91.1% | 46.5% | 76.6% | 94% | 104% | 81.2% | 108% | 98.8% | 118% | 109% | 109% | 106%
6 | CCCN1C(=O)/C(=c2\sc3n(c2=O)NC2C(N=3)N(CC)C(=O)N2CC)c2ccccc21 (stereo not given) | 68.6% | 55.7% | 38.1% | 46.7% | 86% | 47.5% | 40.7% | 29% | 25.1% | 38% | 30.6% | 45.5% | 35.7% | 39.6% | 63% | 63.6% | 38.9% | 9.19% (active) | 27.8% | 8.06% (active)
7 | COc1ccccc1/C=C1\COc2ccc(O)c(O)c2C1=O | 58.5% | 71.6% | -11% (active) | -68.6% (active) | 35.2% | 1.49% (active) | 31.9% | 109% | 2.74% (active) | -1.1% (active) | 8.02% (active) | -19.3% (active) | 9.04% (active) | 28.3% | 28.1% | 60.3% | 6.74% (active) | -11.8% (active) | 10.4% | 3.53% (active)
8 | Cc1nc2sc(C(=O)Nc3cccc4ncccc34)c(N)c2cc1C(C)O (stereo not given) | 35.3% | 88.4% | 91.8% | 81.5% | 103% | 93.4% | 89.7% | 48.1% | 54.4% | 64% | 22.4% | 75.8% | 86.6% | 96.5% | 91.3% | 69.9% | 74.4% | 54.6% | 63.6% | 88%
9 | COc1cc(-c2nn(-c3cccc(NC(=O)CCN4CCN(C)CC4)c3)cc2-c2ccncc2)ccc1Cl | 2.29% (active) | 47.1% | 33.3% | 41.5% | 39.2% | 51.7% | 38.7% | 14.1% | 9.08% (active) | 12.7% | -43.5% (active) | 4.86% (active) | 35.1% | 67.9% | 59.7% | 23.1% | 49.7% | 2.81% (active) | -0.227% (active) | 39.9%
10 | Cc1oc2c(Cc3ccc(NC(=O)c4ccc(Cl)cc4)cc3)ncnc2c1C(=O)NO | 88.3% | 102% | 103% | 85.4% | 95.6% | 106% | 98.9% | 85.2% | 90.9% | 82.5% | 71.2% | 92.4% | 98.5% | 103% | 109% | 94.1% | 103% | 95.8% | 113% | 98.2%
11 | O=C(Nc1ncc(Cc2cccc(C(F)(F)F)c2)s1)c1ccc2c(c1)OCCO2 | 40.1% | 30.7% | 35.3% | 47.7% | 44.9% | 29.8% | 24.6% | -2.08% (active) | 17.8% | 9.32% (active) | 6.85% (active) | 17.6% | 23.2% | 37.1% | 37.1% | 35.3% | 23.4% | -8.1% (active) | 21.4% | 7.71% (active)
12 | Cc1cc(N2CCN(CC(=O)Nc3ccc4c(ccn4Cc4ccccc4)c3)CC2)nc(N2CCCCCC2)n1 | 64% | 57.5% | 54.8% | -1.98% (active) | 73.1% | 57.5% | 31.9% | 5.69% (active) | 46.2% | 44.3% | 29.2% | 41.5% | 31.6% | 75.6% | 51.8% | 48.2% | 42.3% | 62.8% | 62.8% | 39.6%
13 | COc1ccc(C/C(C)=C(\c2ccc(O)cc2)c2ccc(OCCCN(C)C)cc2)cc1 | 88.4% | 98.2% | 93.3% | 77.7% | 86.9% | 109% | 107% | 101% | 73.9% | 68.8% | 59.7% | 86.8% | 89.5% | 102% | 92.6% | 101% | 102% | 98.3% | 89% | 98.5%
14 | COc1cc2nc3cc([N+](=O)[O-])ccc3c(NCCNCC(C)(C)O)c2cc1OC | -45.5% (active) | 7.08% (active) | -17.1% (active) | 27.7% | 9.89% (active) | 6.39% (active) | 16.1% | -48.8% (active) | 0.0876% (active) | 5.85% (active) | -12.2% (active) | -8.62% (active) | -3.94% (active) | 8.33% (active) | -31.8% (active) | 17.8% | -15.9% (active) | -31.2% (active) | -2.1% (active) | 55%
